# Experimental data: the supplement of paper PMC8728848
# The full list was thinned out, with the strongest signals kept by preference.
# How the values were obtained:
# Assay in all cases: glycan array binding signal (z-score within array); higher = stronger binding
# Conditions in all cases: glycan notation: IUPAC condensed, linker removed
# [1] = target: Fuc(a1-2)Gal(b1-3)GlcNAc(b1-3)[Gal(b1-4)GlcNAc(b1-6)]Gal(b1-4)Glc
# Method in brief: (§1)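 Arrays were curated from the Consortium for Functional Glycomics database, 3228 in total, and kept only where the protein sequence was available. Binding is expressed as a within-array Z-score. This score was averaged across arrays of the same protein sequence at different concentrations or buffers and across linkers, and negative values can be read as non-binding.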
# [2] = target: Fuc(a1-2)Gal(b1-4)[Fuc(a1-3)]GlcNAc(b1-2)[Fuc(a1-2)Gal(b1-4)[Fuc(a1-3)]GlcNAc(b1-4)]Man(a1-3)[Fuc(a1-2)Gal(b1-4)[Fuc(a1-3)]GlcNAc(b1-2)Man(a1-6)]Man(b1-4)GlcNAc(b1-4)GlcNAc
# Method in brief: as §1
# [3] = target: Fuc(a1-2)[Gal(a1-3)]Gal(b1-3)GalNAc
# Method in brief: as §1
# [4] = target: Fuc(a1-2)[Gal(a1-3)]Gal(b1-3)GalNAc(b1-3)Gal(a1-4)Gal(b1-4)Glc
# Method in brief: as §1
# [5] = target: Fuc(a1-2)[GalNAc(a1-3)]Gal(b1-3)GlcNAc(b1-2)Man(a1-3)[Fuc(a1-2)[GalNAc(a1-3)]Gal(b1-3)GlcNAc(b1-2)Man(a1-6)]Man(b1-4)GlcNAc(b1-4)GlcNAc
# Method in brief: as §1
# [6] = target: Fuc(a1-2)[GalNAc(a1-3)]Gal(b1-4)GlcNAc(b1-2)Man(a1-3)[Fuc(a1-2)[GalNAc(a1-3)]Gal(b1-4)GlcNAc(b1-2)Man(a1-6)]Man(b1-4)GlcNAc(b1-4)GlcNAc
# Method in brief: as §1
# [7] = target: Fuc(a1-3)[Gal(b1-4)]GlcNAc(b1-3)GalNAc
# Method in brief: as §1
# [8] = target: Fuc(a1-3)[Gal(b1-4)]GlcNAc(b1-6)GalNAc
# Method in brief: as §1
# [9] = target: Fuc(a1-3)[Gal3S(b1-4)]GlcNAc
# Method in brief: as §1
# [10] = target: Fuc(a1-4)GlcNAc
# Method in brief: as §1
# [11] = target: Gal(a1-2)Gal
# Method in brief: as §1
# [12] = target: Gal(a1-3)Gal
# Method in brief: as §1
# [13] = target: Gal(a1-3)Gal(b1-3)GlcNAc
# Method in brief: as §1
# [14] = target: Gal(a1-3)Gal(b1-3)GlcNAc(b1-2)Man(a1-3)[Gal(a1-3)Gal(b1-3)GlcNAc(b1-2)Man(a1-6)]Man(b1-4)GlcNAc(b1-4)GlcNAc
# Method in brief: as §1
# [15] = target: Gal(a1-3)Gal(b1-4)Glc
# Method in brief: as §1
# [16] = target: Gal(b1-3)GalNAc(b1-4)Gal(b1-4)Glc
# Method in brief: as §1
# [17] = target: Gal(b1-3)GlcNAc(b1-3)Gal(b1-4)GlcNAc
# Method in brief: as §1
# [18] = target: Gal(b1-4)GlcNAc(b1-2)Man(a1-3)[GlcNAc(b1-2)Man(a1-6)]Man(b1-4)GlcNAc(b1-4)GlcNAc
# Method in brief: as §1
# [19] = target: Gal(b1-4)GlcNAc(b1-2)Man(a1-3)[GlcNAc(b1-4)][Gal(b1-4)GlcNAc(b1-2)Man(a1-6)]Man(b1-4)GlcNAc(b1-4)GlcNAc
# Method in brief: as §1
# [20] = target: Gal(b1-4)GlcNAc(b1-2)Man(a1-6)Man(b1-4)GlcNAc(b1-4)GlcNAc
# Method in brief: as §1
# [21] = target: Gal(b1-4)GlcNAc(b1-2)Man(a1-6)[Man(a1-3)]Man(b1-4)GlcNAc(b1-4)GlcNAc
# Method in brief: as §1
# [22] = target: Gal(b1-4)GlcNAc(b1-2)[Gal(b1-4)GlcNAc(b1-6)]Man(a1-6)[GlcNAc(b1-4)][Gal(b1-4)GlcNAc(b1-2)Man(a1-3)]Man(b1-4)GlcNAc(b1-4)GlcNAc
# Method in brief: as §1
# [23] = target: Gal(b1-4)GlcNAc(b1-3)Gal(b1-4)GlcNAc(b1-2)[Gal(b1-4)GlcNAc(b1-3)Gal(b1-4)GlcNAc(b1-6)]Man(a1-6)[Gal(b1-4)GlcNAc(b1-3)Gal(b1-4)GlcNAc(b1-2)Man(a1-3)]Man(b1-4)GlcNAc(b1-4)GlcNAc
# Method in brief: as §1
# [24] = target: Gal(b1-4)GlcNAc(b1-3)Gal(b1-4)GlcNAc(b1-2)[Gal(b1-4)GlcNAc(b1-3)Gal(b1-4)GlcNAc(b1-6)]Man(a1-6)[Gal(b1-4)GlcNAc(b1-3)Gal(b1-4)GlcNAc(b1-2)Man(a1-3)]Man(b1-4)GlcNAc(b1-4)[Fuc(a1-6)]GlcNAc
# Method in brief: as §1
# [25] = target: Gal(b1-4)GlcNAc(b1-3)Gal(b1-4)GlcNAc(b1-3)Gal(b1-4)GlcNAc(b1-3)Gal(b1-4)GlcNAc(b1-3)Gal(b1-4)GlcNAc(b1-2)[Gal(b1-4)GlcNAc(b1-3)Gal(b1-4)GlcNAc(b1-3)Gal(b1-4)GlcNAc(b1-3)Gal(b1-4)GlcNAc(b1-3)Gal(b1-4)GlcNAc(b1-6)]Man(a1-6)[Gal(b1-4)GlcNAc(b1-3)Gal(b1-4)GlcNAc(b1-3)Gal(b1-4)GlcNAc(b1-3)Gal(b1-4)GlcNAc(b1-3)Gal(b1-4)GlcNAc(b1-2)Man(a1-3)]Man(b1-4)GlcNAc(b1-4)[Fuc(a1-6)]GlcNAc
# Method in brief: as §1
# [26] = target: Gal3S(b1-4)[Fuc(a1-3)]GlcNAc
# Method in brief: as §1
binder,measurement,setting,value
rEtpA (Escherichia coli) (protein) MNRIYKLKFDKRRNELVVVSEITTGVGNAKATGSVEGEKSPRRGVRAMALSLLSGMMIMAHPAMSANLPTGGQIVAGSGSIQTPSGNQMNIHQNSQNMVANWNSFDIGKGNTVQFDQPSSSAVALNRVVGGGESQIMGNLKANGQVFLVNPNGVLFGEGASVSTSGFVASTRDIKNDDFMNRRYTFSGGQKAGAAIVNQGELTTNAGGYIVLAADRVSNSGTIRTPGGKTVLAASERITLQLDNGGLMSVQVTGDVVNALVENRGLVSARDGQVYLTALGRGMLMNTVLNVSGVVEASGMHRQDGNIVLDGGDSGVVHLSGTLQADNASGQGGKVVVQGKNILLDKGSNITATGGQGGGEVYVGGGWQGKDSNIRNADKVVMQGGARIDVSATQQGNGGTAVLWSDSYTNFHGQISAKGGETGGNGGRVETSSHGNLQAFGTVSASAKKGKAGNWLLDSADITIVNGSNVSKTETTQSPPHTQFAPTAAGSAVSNTSINNRLNNGTSVTILTHRTRTGTAQGGNITVNAAINKSNGSDVNLTLQAGGNITVNNSITSTEGKLNVNLSGARTSNGSITISNNANITTNGGDITVGTTNTSNRVNISINNTTLNASNGNIQLTGTGTDSGILFAGNNRLTASNIALTGNSTSGNAINLTGTATLNATNNITLTGSSTSGNAINLKGNNTLTASNITLTGESTSGNAINLTDTTGTTTLNATNNITMQGTRVQIKHSNITAGNFALNATVAGSEISNTTLTATNNINLAAKTNSASSGVYLKDARITSTNGSITANGTATANGKATHLDGNVTLNASNGRIKLTGNGHGSASGILFAGNNRLTASNIALTGNSTSGNAINLTGTATLNATNDITLTGSSTSGNAINLTGTATLNATNNITLTGSSTSGNAINLKGNNTLTASNITLTGESTSGNAINLTDTTGTTTLNATNNITMQGTRVQIKHSNITAGNFALNATVAGSEISNTTLTATNNINLAAKTNSASSGVYLKDARITSTNGSITANGTATANGKATHLDGNVTLNASNGRIKLTGNGHGSASGILFAGNNRLTASNIALTGNSTSGNAINLTGTATLNATNDITLTGSSTSGNAINLTGTATLNATNNITLTGSSTSGNAINLKGNNTLTASNITLTGESTSGNAINLTDTTGTTTLNATNNITMQGTRVQIKHSNITAGNFALNATVAGSEISNTTLTATNNINLAAKTNSASSGVYLKDARITSTNGSITANGTATANGKATHLDGNVTLNASNGRIKLTGNGHGSASGILFAGNNRLTASNIALTGNSTSGNAINLTGTATLNATNDITLTGSSTSGNAINLTGTATLNATNNITLTGSSTSGNAINLKGNNTLTASNITLTGESTSGNAINLTDTTGTTTLNATNNITMQGTRVQIKHSNITAGNFALNATVAGSEISNTTLTATNNINLAAKTNSASSGVYLKDARITSTNGSITTNGTATANGKATHLDGNVTLNASNGRIKLTGNGHGSASGILFAGNNRLTASNIALTGNSTSGNAINLTGTATLNATNDITLTGSSTSGNAINLTGTATLNATNNITLTGSSTSGNAINLKGNNTLTASNITLTGESTSGNAINLTDTTGTTTLNATNNITMQGTRVQIKHSNITAGNFALNATVAGSEISNTTLTATNNINLAAKTNSASSGVYLKDARITSTNGSITANGTAPANDNATYLDGNVTLNASNGSIKLTGNGNGSTSGILFAGNNTLTASNITLTGNSEVYWQKLGPEQKLISEEDLNSAVDHHHHHH,glycan array binding signal (z-score),[1],-0.058
same,glycan array binding signal (z-score),[2],-0.225
same,glycan array binding signal (z-score),[3],0.413
same,glycan array binding signal (z-score),[4],-0.241
same,glycan array binding signal (z-score),[5],-0.328
same,glycan array binding signal (z-score),[6],-0.09
same,glycan array binding signal (z-score),[7],-0.358
same,glycan array binding signal (z-score),[8],-0.192
same,glycan array binding signal (z-score),[9],-0.102
same,glycan array binding signal (z-score),[10],2.8
same,glycan array binding signal (z-score),[11],0.054
same,glycan array binding signal (z-score),[12],2.11
same,glycan array binding signal (z-score),[13],1.87
same,glycan array binding signal (z-score),[14],0.182
same,glycan array binding signal (z-score),[15],-0.179
same,glycan array binding signal (z-score),[16],-0.272
same,glycan array binding signal (z-score),[17],-0.457
same,glycan array binding signal (z-score),[18],-0.408
same,glycan array binding signal (z-score),[19],-0.274
same,glycan array binding signal (z-score),[20],-0.376
same,glycan array binding signal (z-score),[21],0.021
same,glycan array binding signal (z-score),[22],-0.309
same,glycan array binding signal (z-score),[23],-0.106
same,glycan array binding signal (z-score),[24],-0.356
same,glycan array binding signal (z-score),[25],-0.351
same,glycan array binding signal (z-score),[26],-0.202
